Records with an inconclusive call do not appear. Activity calls are given as the source filed them. Unless noted, calls follow the shape of the dose curve; as a rule, active = well fitted curve in the direction sought with a large enough effect in the repeat runs; inconclusive = weak or mixed curves; inactive = no such curve, though single readings can be large; an effect the other way counts as inactive or inconclusive.
Tests used:
[1] = qHTS assay to identify small molecule antagonists of the estrogen receptor alpha (ER-alpha) signaling pathway using the BG1 cell line in the presence of 0.1 nM 17-beta-estradiol - cell viability counter screen (AID 1259241); also: nearly all actives have a fitted effect of over 40% in size
Summary of the method: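 Viability in VM7Luc4E2 cells after 22 hr compound exposure under 0.1 nM 17beta-estradiol stimulation, by CellTiter-Fluor.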

[2] = qHTS assay to identify small molecule antagonists of the androgen receptor (AR) signaling pathway using the MDA cell line in the presence of 0.5 nM R1881 - cell viability counter screen (AID 1259242); also: nearly all actives have a fitted effect of over 45% in size
Summary of the method: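 Viability of MDA-kb2 cells was multiplexed with the luciferase AR readout; after 16 hr with compounds and R1881 at 0.5 nM final, CellTiter-Fluor fluorescence was recorded.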

[3] = biological target: Estrogen receptor (Homo sapiens) (UniProt P03372); experiment: qHTS assay to identify small molecule antagonists of the estrogen receptor alpha (ER-alpha) signaling pathway using the BG1 cell line in the presence of 0.1 nM 17-beta-estradiol (AID 1259244); also: nearly all actives have a fitted effect of over 50% in size; also: potency is read from the fitted curve at half-maximal effect
Estrogen receptor (Homo sapiens), sequence (P03372 whole entry, looked up): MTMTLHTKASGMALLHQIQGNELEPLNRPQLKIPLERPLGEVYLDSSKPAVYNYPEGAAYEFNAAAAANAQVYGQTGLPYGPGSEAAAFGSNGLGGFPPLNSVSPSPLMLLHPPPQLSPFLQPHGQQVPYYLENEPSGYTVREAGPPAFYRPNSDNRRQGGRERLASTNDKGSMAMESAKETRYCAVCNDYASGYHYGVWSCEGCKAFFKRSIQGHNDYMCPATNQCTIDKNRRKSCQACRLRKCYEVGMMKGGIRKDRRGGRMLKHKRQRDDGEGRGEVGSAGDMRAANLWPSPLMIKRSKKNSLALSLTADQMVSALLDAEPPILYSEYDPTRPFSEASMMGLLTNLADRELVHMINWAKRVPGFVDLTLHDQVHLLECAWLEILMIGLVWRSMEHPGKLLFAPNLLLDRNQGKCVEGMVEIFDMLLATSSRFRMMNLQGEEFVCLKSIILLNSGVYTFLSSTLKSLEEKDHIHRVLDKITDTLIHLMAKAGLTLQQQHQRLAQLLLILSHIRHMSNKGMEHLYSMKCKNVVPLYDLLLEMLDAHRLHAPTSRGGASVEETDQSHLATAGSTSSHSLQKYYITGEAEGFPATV
Summary of the method: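 Estradiol at 0.1 nM (final) stimulates the endogenous ER-alpha of VM7Luc4E2 cells carrying an ERE-driven luciferase; compounds are co-incubated 22 h at 37C and luciferase output quantified by luminescence.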

[4] = qHTS assay to identify small molecule HDAC inhibitors (AID 1259364); also: potency is read from the fitted curve at half-maximal effect;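 also: wild-type HCT-116 cells with endogenous class I/II HDAC activity; nearly all actives have a fitted effect of over 45% in size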
Summary of the method: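 Read-out: luminescence of HDAC-Glo I/II reagent, 30 min RT, reflecting class I/II deacetylase activity in whole HCT-116 cells pre-exposed 2 h to DMSO-dissolved compounds.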

[5] = qHTS assay to identify small molecule HDAC inhibitors - cell viability counter screen (AID 1259365); also: series mostly up to about 92 µM; nearly all actives have a fitted effect of over 50% in size
Summary of the method: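 Cytotoxicity was gauged in wild-type HCT-116 cells after a brief 2hr treatment with DMSO-dissolved compounds at 37C and 5% CO2, using CellTiter-Glo luminescence developed for 30min at room temperature.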

[6] = qHTS assay to identify small molecule agonists of the sonic hedgehog signaling (Shh) pathway - cell viability counter screen (AID 1259366); also: nearly all actives have a fitted effect of over 50% in size; also: potency is read from the fitted curve at half-maximal effect
Summary of the method: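 Stable Gli1-Luc NIH/3T3 clone, 2,000 cells/well. Compound exposure 24hr at 37C. Read-out: CellTiter-Fluor fluorescence.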

[7] = qHTS assay to identify small molecule antagonists of the sonic hedgehog signaling (Shh) pathway - cell viability counter screen (AID 1259367); also: nearly all actives have a fitted effect of over 55% in size
Summary of the method: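 NIH/3T3-derived Gli1-Luc reporter cells (2,000 per well) rested 4 hr at 37 C, then received DMSO compounds plus conditioned medium. After 23 hr of treatment, CellTiter-Fluor was added for 1 hr at 37C and fluorescence read.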

[8] = qHTS assay to identify small molecule agonists of the sonic hedgehog signaling (Shh) pathway (AID 1259368; calls by dose curve; also: nearly all actives have a fitted effect of over 15% in size; also: potency is read from the fitted curve at half-maximal effect)
Summary of the method: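 A Gli1 transcriptional response element controlled firefly luciferase in 3T3Gli1-Luc cells. Compounds and a positive control were added 4 hr after plating, and cells were incubated a further 24 hr at 37 C before luminescence detection.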

Measured: Potency

C=C/C(C)=C/C/C=C(\C)CCC=C(C)C
inactive: all assays above

C=COCC(C)C
inactive: all assays above

Cc1ccc(CO)cc1
not listed: [6]
inactive: all other assays above

C=CC(=O)[O-].C=CC(=O)[O-].[Zn+2]
active: [6] 53.2 µM
not listed: [7]
inactive: all other assays above

CC(O)c1ccccc1 (stereo not drawn)
inactive: all assays above

Cc1ccc(C(C)(C)O)cc1
inactive: all assays above

CNC(=O)c1cnn(-c2nc(N)c3ncn([C@@H]4O[C@H](CO)[C@@H](O)[C@H]4O)c3n2)c1
inactive: all assays above

C=C(C)C(=O)OCCOCCOC(=O)C(=C)C
inactive: all assays above

CCc1ccccc1
inactive: all assays above

CCCC(=O)C(=O)O
not listed: [6] | [8]
inactive: all other assays above

C(=C\c1ccccc1)/c1ccccc1
active: [4] 19.2 µM
inactive: all other assays above

CCOC(=O)c1ccc(O)c(O)c1
inactive: all assays above

COC(=O)CS
active: [4] 26.3 µM
inactive: all other assays above

C=C(C)C(=O)OCCCCCCCCCCCCC
inactive: all assays above

CCC(C)COC(=O)CC(C)C (stereo not drawn)
inactive: all assays above

CN1C(C(=O)Nc2ccccn2)=C(O)c2sccc2S1(=O)=O
inactive: all assays above

Cc1ccccc1S
not listed: [6]
inactive: all other assays above

NCCNCCO
inactive: all assays above

O=C(CCc1ccc(O)cc1)c1c(O)cc(O)cc1O
inactive: all assays above

CCOC(=O)c1ccc(I)cc1
not listed: [6]
inactive: all other assays above

CC(=O)[C@H]1[C@H](C#N)C[C@H]2[C@@H]3CC=C4C[C@@H](O)CC[C@]4(C)[C@H]3CC[C@@]21C
not listed: [6]
inactive: all other assays above

CCCCCC#CC(=O)OC
inactive: all assays above

CCC=CC#N
active: [4] 21 µM | [8] 29.7 µM
inactive: all other assays above

O=Cc1c2ccccc2c(Cl)c2ccccc12
inactive: all assays above

CC1(CN2CCC(n3c(=O)[nH]c4ccccc43)CC2)OCc2ccccc2-n2cccc21 (stereo not drawn)
active: [3] 29.8 µM
inactive: all other assays above

Cc1ccco1
inactive: all assays above

C=C1CCC2CC1C2(C)C (stereo not drawn)
not listed: [6]
inactive: all other assays above

From PubChem BioAssay (Tox21)
